Measured values published in PubChem BioAssay AID504847 (National Center for Advancing Translational Sciences (NCATS), 2011).
Several values for one entry are separate records, joined by “and”; a condition that tells them apart may be missing. Identical values can stand only once. Screen size: about 400,000 compounds; about 3,700 (0.93%) were called active. Not shown: some 3% with an inconclusive outcome. For the sample, actives were picked, then their nearest neighbours and some compounds at random. Unmarked numbers belong to inactive results. The call rests on the fitted dose curve; in most records, active means well fitted inhibition curve with a large enough effect; inconclusive means small, poorly fitted or top-dose-only effect, or another doubt; inactive means no such curve, though single readings can be large or run the other way.
On the % scale 0 is the no-effect control and ±100 the full control effect; potency means the concentration at half of the fitted maximal effect.

What follows are compounds tested against Vitamin D3 receptor (Homo sapiens) (UniProt P11473) (assay: Inhibitors of the vitamin D receptor (VDR): qHTS). Conditions: VDR-SRC2-3 peptide fluorescence polarization, 2 h; max response, negative = inhibition: hits give low values.
Vitamin D3 receptor (Homo sapiens), sequence (P11473 whole entry, looked up): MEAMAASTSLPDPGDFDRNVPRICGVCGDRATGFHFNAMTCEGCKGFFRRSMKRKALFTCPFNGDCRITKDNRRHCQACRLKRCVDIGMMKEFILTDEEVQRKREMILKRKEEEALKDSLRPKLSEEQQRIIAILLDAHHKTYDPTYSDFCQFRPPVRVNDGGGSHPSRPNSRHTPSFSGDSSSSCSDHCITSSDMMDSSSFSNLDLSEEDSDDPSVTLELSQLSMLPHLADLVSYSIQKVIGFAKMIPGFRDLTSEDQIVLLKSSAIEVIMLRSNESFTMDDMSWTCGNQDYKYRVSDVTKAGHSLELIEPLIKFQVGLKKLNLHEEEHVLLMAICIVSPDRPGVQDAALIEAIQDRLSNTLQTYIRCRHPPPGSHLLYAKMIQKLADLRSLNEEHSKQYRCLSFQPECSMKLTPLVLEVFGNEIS
Procedure, shortened: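 Compounds are added to VDR with labelled SRC2-3 coactivator peptide and held 2 h at room temperature. Inhibition of the VDR–peptide interaction is then read as a change in fluorescence polarization.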
For `CCCCNC(=O)Cn1c(SCc2cccc(Cl)c2)nc2ccncc21`, the max response, negative = inhibition was -15.1%.
In the case of H-EHIPA-OH, the max response, negative = inhibition is reported as 2.51%.
`O=C1/C(=C\c2ccc([N+](=O)[O-])cc2)CS(=O)(=O)C/C1=C/c1ccc([N+](=O)[O-])cc1` was tested, and the Potency was 39.8 µM (active).
In the case of `COc1ccccc1CNC(=O)c1ccc(-n2c(C)cc3c2CCCC3)cc1`, the max response, negative = inhibition is reported as 13.6%.
In the case of `N#CC1=C(N)Oc2n[nH]c(CSc3ccccc3)c2C12C(=O)Nc1ccccc12` (stereo unspecified), the max response, negative = inhibition is reported as 12%.
In the case of `COC1=CC(=O)OC(c2ccc(OC)cc2)C1` (stereo unspecified), the max response, negative = inhibition is reported as 6.19%.
`CCN(CCCNC(=O)Cn1ncc2c([nH]c3ccccc32)c1=O)c1cccc(C)c1` showed a max response, negative = inhibition of 2.86%.
With `COc1cc(OC)c(C2C=C(C(=O)O)Nc3ncnn32)cc1OC` (stereo unspecified) the max response, negative = inhibition was -29.8%.
In the case of `COc1ccc(N2CCN(c3nc(-c4ccccc4F)nc4ccccc34)CC2)cc1`, the max response, negative = inhibition is reported as 21.1%.
`COc1ccc(NC(=O)CSc2nc3ccccc3n2CC(=O)N2CCCCC2C)cc1` (stereo unspecified) showed a max response, negative = inhibition of -0.157%.
Work on `Cn1c(N)c(C(=O)COC(=O)/C=C/c2cccc(C(F)(F)F)c2)c(=O)n(C)c1=O` yielded a max response, negative = inhibition of 8.93%.
For `O=Cc1cn(-c2ccccc2)nc1-c1ccccn1`, the max response, negative = inhibition was 0.792%.
For `N#CC1=C(N)Oc2[nH]c(=S)[nH]c(=O)c2C12C(=O)Nc1ccccc12` (stereo unspecified), the Potency was 44.7 µM (active).
`O=C(O)c1ccc2c(c1)C(=O)N(c1ccc(/C=C/C(=O)c3ccccc3)cc1)C2=O` was tested, and the Potency was 20 µM (active).
`COc1ccc(CCC(=O)c2c(O)cc(OC3OC(CO)C(O)C(O)C3O[C@@H]3OC(C)C(O)C(O)C3O)cc2O)cc1O` (stereo partly specified) showed a max response, negative = inhibition of -4.57%.
Work on `Cc1ccc(NC(=O)CSc2nc3c([nH]c4ccccc43)c(=O)n2-c2ccccc2)cc1Cl` yielded a max response, negative = inhibition of 5.44%.
`COc1ccc(-c2nc3cnc(Oc4ccccc4)nc3n(Cc3cccs3)c2=O)cc1` gave a max response, negative = inhibition of -0.524%.
With `O=C1N(Cc2ccccc2)c2ccc(Cl)cc2C1(O)c1c[nH]c2ccccc12` (stereo unspecified) the max response, negative = inhibition was -7.22%.
`CC(NC(=O)c1cc2c(=O)n3ccccc3nc2n(C(C)C)c1=N)c1ccccc1` (stereo unspecified) showed a max response, negative = inhibition of -2.71%.
With `COc1ccccc1-c1cc(C(F)(F)F)nc(S(=O)(=O)CCCC(=O)Nc2ccc(F)cc2F)n1` the Potency was 56.2 µM (active).
`O=C(Nc1ccccc1N1CCCC1)c1ccc2ccccc2c1` gave a max response, negative = inhibition of -2.28%.
With `CC(=O)Nc1ccc(S(=O)(=O)Nc2ccc(N3CCCCC3)cc2)cc1` the max response, negative = inhibition was 6.02%.
`CCCCCCC1(C)NC(c2ccc3c(c2)OCO3)=CC(c2ccccc2O)N1` (stereo unspecified) showed a max response, negative = inhibition of -18%.
`COc1ccc(CC(=O)Nc2ccc(-c3nc4ccccc4s3)c(C)c2)cc1` showed a max response, negative = inhibition of -0.795%.
`COc1cccc(-c2n[nH]c3c2C(c2cccc(O)c2)N(C)C3=O)c1` (stereo unspecified) was tested, and the max response, negative = inhibition was 9.73%.
`O=C(NNC1CC(=O)N(c2cccc(Cl)c2)C1=O)c1cccnc1` (stereo unspecified) gave a max response, negative = inhibition of 4.73%.
`CCc1ccccc1NC(=O)Cn1c(=O)n(CC2CCC(C(=O)NCCc3ccccc3)CC2)c(=O)c2ccccc21` (stereo unspecified) gave a max response, negative = inhibition of -18.5%.
Compound `COCCNC(=O)c1ccc2c(c1)N(Cc1cccc(Cl)c1)C(=O)c1ccccc1S2(=O)=O` has a max response, negative = inhibition of 5.24%.
`CCN1CCC(O)(/C=C/c2ccc(C)cc2)C(C(=O)/C=C/c2ccc(C)cc2)C1` (stereo unspecified) was tested, and the Potency was 25.1 µM (active).
With `O=[N+]([O-])c1cccc2ncccc12` the Potency was 12.6 µM (active).
In the case of `COc1ccc(Br)cc1/C=N/Nc1ccc(S(=O)(=O)Nc2ccccc2C(=O)O)cc1[N+](=O)[O-]`, the Potency is reported as 79.4 µM (active).
Work on `O=C(O)c1ccccc1NC(=O)c1ccccc1-c1ccccc1C(=O)O` yielded a max response, negative = inhibition of -22.4%.
`CCOc1ccc(N(C)S(=O)(=O)c2cc(-c3cnc(C)o3)ccc2OC)cc1` showed a max response, negative = inhibition of -2.82%.
With `CCOc1cccc(CC(=O)N2CCc3c([nH]c4ccccc34)C2c2ccc(OC)cc2)c1OCC` (stereo unspecified) the max response, negative = inhibition was 11.9%.
In the case of `CCOC(=O)N1CCN(C(c2cccnc2)c2ccc3cccnc3c2O)CC1` (stereo unspecified), the Potency is reported as 39.8 µM (active).
With `CCOc1cc(C(=S)N2CCOCC2)ccc1O` the Potency was 79.4 µM (active).
With `COc1ccc(OCCCn2c(C)nc3cc(C)c(C)cc32)cc1` the max response, negative = inhibition was 10%.
In the case of `CCCCOc1ccc(C(=O)N2CC(=O)Nc3ccc(Br)cc3C2c2ccc(F)cc2)cc1` (stereo unspecified), the max response, negative = inhibition is reported as -9.94%.
Work on `COc1ccc(Br)cc1C1C2C=CCC(C)C2C(=O)N1Cc1ccccc1` (stereo unspecified) yielded a max response, negative = inhibition of -6.47%.
With `Cc1ccc(NC(=O)C2CCN(S(=O)(=O)c3cc(-c4noc(C)n4)ccc3C)CC2)c(C)c1` the max response, negative = inhibition was 14.7%.
For `CCc1ccc(NC(=O)c2cc(S(=O)(=O)N3CCCC(C)C3)cn2C)cc1` (stereo unspecified), the max response, negative = inhibition was 9.47%.
With `CCOc1ccc(CC(=O)NCCc2csc3nc(-c4ccccc4F)nn23)cc1` the max response, negative = inhibition was 13.3%.
For `Cc1ccccc1NC(=O)CCOc1ccccc1`, the max response, negative = inhibition was -6.86% and -22.6%.
In the case of `COC(=O)/C=C\C(=O)Nc1cccc([N+](=O)[O-])c1`, the Potency is reported as 22.4 µM (active).
With `O=C(c1cccc(Cl)c1)N1CCN(CCc2ccncc2)CC1` the max response, negative = inhibition was 9.31%.
`CC1CCN(C(=O)c2ccc3c(c2)NC(=O)CN3)CC1` gave a max response, negative = inhibition of 8.33%.
With `CC(C)n1cnc2c(NCc3ccccc3)cc(OCC3CCN(C)CC3)cc21` the Potency was 50.1 µM (active).
With `O=C(Nc1ccccc1Cl)/C(Cl)=C(\Cl)S(=O)c1ccccc1` (stereo unspecified) the Potency was 3.98 µM (active).
`CCN(CC)C(=O)CSc1nnc(CNc2ccc(F)cc2)n1Cc1ccco1` was tested, and the max response, negative = inhibition was 6.05%.
In the case of `COc1ccc(CCNC(=O)c2cc3cccc4c3n2CC(C)S4)c(OC)c1OC` (stereo unspecified), the max response, negative = inhibition is reported as 4.11%.
Work on `Cc1ccc(F)cc1NC(=O)CCSc1nc(-c2ccco2)cc(C(F)(F)F)n1` yielded a max response, negative = inhibition of 7.81%.
Work on `CC1=C(c2ccc(C)c(C)c2)S(=O)(=O)NC1=NCc1ccccc1Cl` yielded a max response, negative = inhibition of 4.51%.
Compound `O=C(c1csnn1)N1CCC[C@@]2(CCN(Cc3nccs3)C2)C1` has a max response, negative = inhibition of 1.05%.
Compound `Cc1cc(C)c(NC(=O)c2cc3sc(Cl)cc3n2C)c(C)c1` has a max response, negative = inhibition of -11%.
`O=C(/C=C/c1cccc(F)c1)NC1CC1` showed a max response, negative = inhibition of 0.0804%.
In the case of `CSc1nc(Nc2ccc(F)cc2)cc(-c2ccccc2)n1`, the max response, negative = inhibition is reported as 5.7%.
For `COc1ccc(C(=O)c2oc3ccc(Br)cc3c2NC(C)=O)cc1`, the max response, negative = inhibition was -3.63%.
`CSc1nc(C)cc(SC(C(C)=O)C(=O)Nc2ccccc2)n1` (stereo unspecified) was tested, and the Potency was 79.4 µM (active).
Compound `NS(=O)(=O)c1ccc(NC2=CC(c3ccc(F)cc3)N(c3ccc(S(N)(=O)=O)cc3)C2=O)cc1` (stereo unspecified) has a max response, negative = inhibition of 21.6%.
With `Cc1ccccc1NC(=O)CSC(=O)c1ccccc1` the Potency was 79.4 µM (active).
With `Cc1ccc(C)c(N2CCN(C(=O)Cn3ncc4c(=O)oc5ccc(C)cc5c43)CC2)c1` the max response, negative = inhibition was -7.32%.
In the case of `CC1(C)CCc2cc(S(=O)(=O)N3CCN(c4nc(-c5cccs5)nc5ccccc45)CC3)ccc2O1`, the max response, negative = inhibition is reported as -7.78%.
In the case of `O=C(CCN1CCN(C/C=C/c2ccccc2)CC1)Nc1ccccc1Cl`, the max response, negative = inhibition is reported as -1.78%.
`COc1ccc(OC)c(-n2c(-c3ccn[nH]3)n[nH]c2=S)c1` gave a max response, negative = inhibition of -3.11%.
With `CCOC(=O)c1c(NC(=O)c2ccc(S(=O)(=O)N3CCCC(C)C3)cc2)sc2c1CCN(C(C)C)C2` (stereo unspecified) the max response, negative = inhibition was 21.6%.
Work on `COc1ccc(C2CC(=O)Nc3c2c(=O)nc2c(C)cccn32)cc1OC` (stereo unspecified) yielded a max response, negative = inhibition of 12.4%.
`COc1ccc2c(c1)C(=C(C#N)C#N)C(=O)N2CCc1ccccc1` was tested, and the Potency was 50.1 µM (active).
`Cc1cc(NC(=O)c2ccc(-c3ccc(Cl)cc3)o2)cc(-c2nc3ncccc3o2)c1O` gave a max response, negative = inhibition of -16%.
In the case of `CC(C)c1ccc2oc(-c3cc(NC(=O)c4cccs4)ccc3Cl)nc2c1`, the max response, negative = inhibition is reported as 15%.
In the case of `CC1(C)O[C@@H]2C[C@@H]3[C@H]4C[C@@H](F)C5=CC(=O)C=C[C@]5(C)[C@@]4(F)[C@@H](O)C[C@]3(C)[C@]2(C(=O)CO)O1`, the max response, negative = inhibition is reported as 1.68%.
Work on `O=C(Nc1c(C(=O)N2CCN(c3ccc(F)cc3)CC2)oc2ccccc12)c1ccco1` yielded a max response, negative = inhibition of -2.38%.
`Oc1ccccc1N1CCN(c2ncnc3sc(-c4ccccc4)cc23)CC1` was tested, and the Potency was 22.4 µM (active).
For `CCN1/C(=C/C(=S)Nc2ccccc2)Sc2ccccc21`, the Potency was 70.8 µM (active).
For `CCC1(c2ccccc2)NC(=O)N(CC(=O)c2ccc3c(c2)OCO3)C1=O` (stereo unspecified), the max response, negative = inhibition was 7.42%.
For `CCCCC(=O)Nc1c2c(nn1-c1ccc([N+](=O)[O-])cc1)CS(=O)(=O)C2`, the max response, negative = inhibition was -18.5%.
In the case of `Cc1ccc(N2CC(c3nnc(Cc4ccccc4Cl)o3)CC2=O)cc1` (stereo unspecified), the max response, negative = inhibition is reported as 0.444%.
For `CC(=O)c1c(C)oc2ccc(NS(=O)(=O)c3ccc(C(=O)O)cc3)cc12`, the max response, negative = inhibition was 11.8%.
`CCn1cc(CCC(=O)NCc2ccc(F)cc2)c2ccccc21` showed a max response, negative = inhibition of -3.64%.
With `CCOC(=O)C1CCN(C(=O)Nc2ccc(Cl)cc2)CC1` the max response, negative = inhibition was 6.67%.
Compound `Cc1cccc2nc(-c3ccc(Cl)s3)c(Nc3ccc4c(c3)OCCO4)n12` has a max response, negative = inhibition of -14.5%.
With `CCN(CCCNC(=O)c1ccc(Sc2ccc(C)cc2)c(NC(C)=O)c1)c1cccc(C)c1` the max response, negative = inhibition was 9.47%.
In the case of `COc1ccc(Cl)cc1NC(=O)CSc1nc(=O)[nH]c2c1CCCC2`, the max response, negative = inhibition is reported as -3.46%.
Work on `CCN(CC)c1nc(C#N)nc(OC)n1` yielded a max response, negative = inhibition of -23.3%.
With `O=C(c1cc(-c2ccc(O)cc2)on1)N1CCOCC1` the max response, negative = inhibition was 4.52%.
Work on `CCc1ccc(NC(=O)C2CCCN2S(=O)(=O)c2ccc3nc(-c4ccccc4)[nH]c3c2)cc1` (stereo unspecified) yielded a max response, negative = inhibition of 14.5%.
`COc1ccc(-c2nc3sc(CCNS(=O)(=O)c4ccc(F)c(C)c4)c(C)n3n2)cc1` showed a max response, negative = inhibition of 16%.
With `O=C(NC(=S)Nc1ccccc1C(=O)O)c1ccc(-c2ccc(Br)cc2)o1` the Potency was 70.8 µM (active).
`COc1ccc(N=Nc2c(-c3ccc(OC)cc3)[nH]oc2=O)cc1` gave a max response, negative = inhibition of -12%.
`Cc1ccc(NC(=O)Cc2ccc(NC(=O)N3CCCCc4ccccc43)cc2)cc1` gave a max response, negative = inhibition of 6.32%.
`Cc1ccc2nc(NC(=O)c3nc(SCc4ccccc4F)ncc3Cl)sc2c1` gave a max response, negative = inhibition of 1.04%.
Compound `COc1cc(C(=O)N2CCN(C(=O)COc3cccc(C)c3)CC2)cc(OC)c1OC` has a max response, negative = inhibition of -6.68%.
